Assay results published in PubChem BioAssay AID492965 (The Scripps Research Institute Molecular Screening Center, 2010).
In all, about 1,100 compounds went through this assay and about 100 (9.1%) were called active.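 The calls were made as follows: active = inhibition above a per-plate limit, the mean inhibition of that plate's test compounds plus 3 SD (cut at about 25% in these data); inactive = the rest.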 Not all results are given here.

Test: ATP-evoked calcium inhibition in parental CHO, counter-screen for OX1R antagonist project, cell-based, fluorescence, CHO-K1, triplicate (AID 492965);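 also: 0% = ATP challenge with DMSO and 100% = DMSO without ATP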
Settings: parental CHO-K1, ATP-induced calcium, Fluo-8 fluorescence; at 5.6 µM; active compounds read high

Compound | inhibition
CCc1ccccc1OCC(=O)Nc1ccc(C)c(S(=O)(=O)N2CCCCCC2)c1 | 2.45% (inactive)
NC(=O)C1=C[C@@H](c2ccc3c(c2)OCO3)C[C@@H](OCCCCO)O1 | -5.99% (inactive)
CC(=O)Nc1cccc(OCC(=O)/C=C2\N(C)c3ccccc3C2(C)C)c1 | 6.99% (inactive)
COc1ccccc1CNC(=O)C1CCCN(S(=O)(=O)c2cccc3cccnc23)C1 (stereo not given) | -8.22% (inactive)
CN(c1ccccc1)S(=O)(=O)c1cccc(NC(=O)Cc2ccc(Cl)cc2)c1 | 6.81% (inactive)
CCOC(=O)N1CCN(C(=O)c2ccc(S(=O)(=O)Nc3cccc(C(F)(F)F)c3)cc2)CC1 | 9.17% (inactive)
Cc1ccc(S(=O)(=O)N2CCN(c3ncnc4ccccc34)CC2)cc1 | 50.8% (active)
CCCCCCCC(=O)NC(Nc1ccccc1OC)C(Cl)(Cl)Cl (stereo not given) | -10.6% (inactive)
CCCN(CC(=O)Nc1ccccc1OC)C(=O)CCC(=O)c1ccc(F)cc1 | -5.67% (inactive)
COc1cccc(/C=N/NC(=O)c2[nH]nc3c2CCc2ccccc2-3)c1O | -10.5% (inactive)
Cc1cccc(NS(=O)(=O)c2cccc(C(=O)NNC(=O)c3ccccc3O)c2)c1 | 15.6% (inactive)
Cc1ccccc1S(=O)(=O)N1[C@@H](c2cccc(Cl)c2)C(C(=O)O)=CC[C@H]1c1ccc(Cl)cc1 | 13.3% (inactive)
CCC(=O)N(C)C(c1ccccc1Cl)c1nnnn1-c1c(C)cccc1C (stereo not given) | -6.17% (inactive)
O=C1C=C(c2ccc(Cl)cc2)C(=O)N1Nc1ccccc1 | 22.4% (inactive)
COc1cc2ccccc2cc1C(=O)Nc1ccc(N2CCOCC2)cc1 | -8.59% (inactive)
Cc1cc(N2CCCC2=O)cc(C)c1S(N)(=O)=O | -0.33% (inactive)
N#CC(=C1SC=CS1)c1nc(-c2ccccc2)cs1 | -3.94% (inactive)
c1coc(CNc2ncnc3ccccc23)c1 | 26.1% (active)
N#Cc1nc(-c2cccc3ccccc23)oc1N | -11.2% (inactive)
COCc1c(C(=O)OCC(=O)Nc2ccc(OC(F)F)cc2)oc2ccccc12 | -3.09% (inactive)
N#C/C(=C1\CCCN1)c1nc(-c2ccccc2)cs1 | 3.08% (inactive)
O=C(OC1CCOC1=O)c1ccc(-c2nc3ccccc3s2)s1 (stereo not given) | 10.7% (inactive)

Compound | inhibition
CCOC(=O)c1c(-c2ccc(C)cc2C)csc1NC(=O)CSc1nnnn1C | -6.6% (inactive)
COc1ccc2sc(-c3ccc(N(C)C)cc3)c(C#CCO)c2c1 | -6.95% (inactive)
Cn1c(N)c(C(=O)COC(=O)c2ccc3ccccc3c2)c(=O)n(C)c1=O | 1.91% (inactive)
CCn1c(SCC(=O)c2ccc3ccccc3c2)nnc1-c1cccs1 | -8.88% (inactive)
C/C(N)=C(/C#N)C(=O)COC(=O)c1cc(-c2ccc(C)cc2)nc2ccccc12 | -4.89% (inactive)
O=C(N/N=C/c1c(Cl)[nH]c2ccccc12)c1sc2ccccc2c1Cl | 10.8% (inactive)
COc1ccc(/C=C/C(=O)c2ccc(NS(=O)(=O)c3ccc(C)cc3)cc2)cc1O | 2.08% (inactive)
COc1cccc(C(=O)NC(=O)Nc2nc(C)cc(C(F)(F)F)n2)c1 | -10.8% (inactive)
CC1(C)C2CC=C(/C=N/NC(=O)C3CC3)C1C2 (stereo not given) | -15% (inactive)
CCOc1ccc(CCNC(=O)C(CC)n2nc(C)n3c(cc4sccc43)c2=O)cc1OCC (stereo not given) | -2.6% (inactive)
Cc1cc(C(=O)NC2CCCc3c2cnn3-c2cccc(C)c2C)c(C)o1 (stereo not given) | 34% (active)
COc1cccc(/C=N/Nc2cc(C)nc(-c3ccccc3O)n2)c1O | -5.66% (inactive)
COC(=O)c1sccc1NC(=O)CSc1ccccc1NS(=O)(=O)c1cc(Cl)ccc1Cl | 8.36% (inactive)
Cc1cccc(NC(=O)Nc2cccc(Oc3c(F)c(F)c(F)c(F)c3F)c2)c1 | 38.9% (active)
C=CCn1c(SCC(=O)Nc2nc3ccccc3s2)nnc1-c1ccccc1O | -4.55% (inactive)
COc1cc(CN2CC(C)CC(C)C2)cc([N+](=O)[O-])c1O (stereo not given) | 22.2% (inactive)
O=C(NC(Cc1c[nH]c2ccccc12)C(=O)N/N=C/c1ccc(Br)cc1)c1cccs1 (stereo not given) | 3.66% (inactive)
O=C(Cn1[nH]c(=O)c2ccccc2c1=O)Nc1cccc(-c2nnc3n2CCCCC3)c1 | -5.39% (inactive)
S=C(NCc1ccc(Cl)cc1)NC12CC3CC(CC(C3)C1)C2 | 14% (inactive)
N#C/C(=C/c1ccc(N2CCCCC2)o1)C(=O)NCCc1c[nH]c2ccccc12 | 31.6% (active)
CC(Oc1ccc2ccccc2c1)C(=O)NNC(=S)NC(=O)c1ccco1 (stereo not given) | -8.71% (inactive)
O=C(Nc1cccc2cccnc12)c1cccc(N2C(=O)CCC2=O)c1 | -5.5% (inactive)

Compound | inhibition
S=c1[nH]nc(-c2cc(-c3ccccc3)n[nH]2)n1/N=C/c1c2ccccc2cc2ccccc12 | -7.45% (inactive)
CCCc1nc2c(c(=O)c3ccccc3n2C)c(=O)n1C1CCCCCC1 | -3.88% (inactive)
O=C(CCCN1CCc2[nH]c3ccc(F)cc3c2C1)c1ccc(F)cc1 | 26.8% (active)
N/C(=N\OC(=O)Nc1ccc(Cl)c(Cl)c1)c1ncc(C(F)(F)F)cc1Cl | 14.7% (inactive)
CC(C)(C)NC(=O)CN(C(=O)c1csnn1)c1ccccc1-c1ccccc1 | -0.67% (inactive)
CCCCC(=O)NNC(=S)NC(=O)C(c1ccccc1)c1ccccc1 | 34.8% (active)
O=C(Nc1cccc(NC(=O)N2CCN(c3ccccc3)CC2)c1)N1CCN(c2ccccc2)CC1 | 6.96% (inactive)
CCOc1ccc(/C=C/C(=O)OCC(=O)c2ccccc2OC)cc1OC | -17.5% (inactive)
CCOc1cc(/C=C(\C#N)c2nc(-c3cccs3)c(NC(C)=O)s2)ccc1O | 14.1% (inactive)
Cc1ccc(NC(=O)COc2ccc(-n3ccnc3)cc2)cc1Cl | 15.7% (inactive)
O=C1c2ccccc2S(=O)(=O)N1CC(O)Cn1c2ccccc2c2ccccc21 (stereo not given) | 4.28% (inactive)
Cc1cc(-c2ccc(C)c(S(=O)(=O)NC(C)Cc3ccco3)c2)on1 (stereo not given) | -8.08% (inactive)
CCOC(=O)c1cccc(NC(=O)CN(c2ccc(C)cc2)S(=O)(=O)c2c(C)noc2C)c1 | -18.6% (inactive)
Cc1ccc2c(C)c(C(=O)N(C)CCC3CCCCO3)oc2c1C (stereo not given) | -10% (inactive)
COc1ccc2[nH]cc(/C=C(/C#N)S(=O)(=O)c3ccccc3)c2c1 | -11.6% (inactive)
CCOC(=O)N1CCN(c2cc(C)c([N+](=O)[O-])cc2F)CC1 | 13.3% (inactive)
COc1ccc(N2CC(C(=O)NCCN3C(=O)S/C(=C\c4cccnc4)C3=O)CC2=O)c(OC)c1 (stereo not given) | -8.16% (inactive)
CC1CCCN(CC(O)COCc2ccccc2)C1 (stereo not given) | -5.68% (inactive)
Nc1nc(COC(=O)CCC(=O)c2ccc(Cl)cc2)nc(Nc2ccccc2)n1 | -7.47% (inactive)
Cc1cc(C)cc(NC(=O)C2CCCN2S(=O)(=O)c2cccc3cccnc23)c1 (stereo not given) | -10.6% (inactive)
O=C(N/N=C/c1sc(N2CCCCC2)nc1-c1cccs1)c1cccnc1 | -6.04% (inactive)
